# Screening data deposited in PubChem by National Center for Advancing Translational Sciences (NCATS).
# The entries come from a sample that favours hits as a whole.
# Giardia FBPA inh: blocks Giardia fructose-bisphosphate aldolase activity; A8B2U2; purified Giardia FBPA; Potency, µM (top dose mostly 59.6 µM), hits mostly inhibitors; 290,000 compounds, 0.71% hits; also: nearly all actives have a fitted effect of over 55% in size
#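 40 nM FBPA preincubated 10 min at RT with compound (up to 57.5 uM final), then substrate plus GAPDH/TPI/NAD/arsenate coupling and diaphorase/resazurin added. Fluorescence read after 20 min at RT, 525/598 nm.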
# Tb PYK inh: T. brucei pyruvate kinase inhibition | Q57TT1 | TbPYK enzyme, Kinase-Glo Plus ATP luminescence, 45 min | Potency, µM (top dose mostly 76.8 µM), usual class: inhibitors | 410,000 compounds, 0.12% hits; also: nearly all actives have a fitted effect of over 50% in size
#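 Activity of T. brucei pyruvate kinase was followed by Kinase-Glo Plus luminescence after the enzyme reacted 45 min at room temperature with 130 uM ADP (final) and substrate. Test compounds were added before ADP at multiple concentrations.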
# Cycloheximide cs: affects cycloheximide protein synthesis inhibition readout, counter-screen. cell reporter, cycloheximide protein synthesis inhibition counterscreen. max response, %. 300,000 compounds, 12% hits; in the data active = max response mostly above about 13%, no sharp cut-off; inactive = mostly below about 14%; also: read at 38.3 µM for the half of the compounds with a filed dose
# Sm TGR block: inhibitors of Schistosoma mansoni thioredoxin glutathione reductase. purified TGR, DTNB reduction, TNB absorbance 405 nm. 360,000 compounds, 3% hits. Q962Y6. Potency, µM (series often up to 114 µM), actives largely listed as inhibitors; also: nearly all actives have a fitted effect of over 60% in size
#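 First, TGR (20 nM dispensed) and NADPH were mixed with compound. Second, a 15 min room-temperature incubation followed. Third, further NADPH and then DTNB were added to start the reaction. Finally, TNB absorbance was monitored kinetically.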
# LmPK inh: inhibitors of Leishmania mexicana pyruvate kinase; Potency, µM (doses to about 57.5 µM), actives largely listed as inhibitors; Q27686; AID 1721; 290,000 compounds, 0.37% hits; purified LmPK, Kinase-Glo ATP luminescence, 1 h
# Target sequence (Q27686 whole entry, looked up): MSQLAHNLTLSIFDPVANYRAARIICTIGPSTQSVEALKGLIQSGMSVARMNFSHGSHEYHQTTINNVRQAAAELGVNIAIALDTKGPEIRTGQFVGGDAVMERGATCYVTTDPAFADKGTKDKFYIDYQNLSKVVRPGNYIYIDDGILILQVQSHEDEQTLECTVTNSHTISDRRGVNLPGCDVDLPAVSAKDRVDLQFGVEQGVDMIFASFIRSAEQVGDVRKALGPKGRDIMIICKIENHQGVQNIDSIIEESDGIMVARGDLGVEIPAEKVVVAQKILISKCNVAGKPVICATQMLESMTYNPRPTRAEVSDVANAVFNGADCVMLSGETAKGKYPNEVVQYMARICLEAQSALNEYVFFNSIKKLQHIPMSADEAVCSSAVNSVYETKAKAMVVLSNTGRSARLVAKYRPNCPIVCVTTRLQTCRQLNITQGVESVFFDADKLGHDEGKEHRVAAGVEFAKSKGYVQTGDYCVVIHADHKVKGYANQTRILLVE
#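 Purified LmPK (0.1 nM) converted ADP (0.1 mM) to ATP with PEP (0.5 mM) in imidazole buffer pH 7.2 with KCl and MgCl2, 1 h at room temperature. ATP was read by Kinase-Glo luminescence; data normalized to uninhibited and no-enzyme controls.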
# Shiga inhibitor: Shiga toxin inhibition; Vero cells, Shiga toxin protein synthesis inhibition reporter; inhibition, % at 38.7 µM; 290,000 compounds, 9.2% hits; AID 2315; in the data active = inhibition mostly above about 28%, no sharp cut-off; inactive = mostly below about 43%
# A number is an active result; . = inactive; ? = inconclusive; / = not tested or not shown. Unless noted, calls follow the shape of the dose curve; as a rule, active = well fitted curve in the direction sought with a large enough effect; inconclusive = small, poorly fitted or top-dose-only effect, or another doubt; inactive = no such curve, though single readings can be large; an effect the other way counts as inactive or inconclusive.
SMILES,Giardia FBPA inh,Tb PYK inh,Cycloheximide cs,Sm TGR block,LmPK inh,Shiga inhibitor
Cc1ccc(/C=C/S(=O)(=O)NCC(=O)OCC(=O)Nc2c(F)cccc2F)cc1,/,.,/,28µM,/,/
CC(C)(C)c1ccc(C(=O)NCCCNC(=O)c2ccccn2)cc1,.,.,.,.,.,41.7
O=C(N/N=C/c1cccc([N+](=O)[O-])c1)c1nc2ccccc2c(=O)[nH]1,.,.,18.5,.,.,.
O=C(CSc1nnc(Cc2ccccc2)o1)Nc1ccccc1,.,.,.,/,.,.
CCc1nc2nc(C)cc(Nc3cc(Cl)ccc3C)n2n1,/,.,/,.,/,/
COc1ccc(CN2CCN(c3ccccc3F)CC2)cc1O,.,.,.,.,.,.
Cc1ccc(Cl)c(NC(=O)CCl)c1Cl,.,.,.,32µM,.,.
CCOC(=O)Cc1csc(N/N=C/c2ccccc2)n1,.,.,61,.,.,104
Cc1ccc2ncnc(Nc3cccc(C(=O)O)c3)c2c1,.,.,.,.,.,.
O=C1c2ccccc2[C@@H]2C[C@@H](O)[C@H](Nc3cccc(C(F)(F)F)c3)CCN12,/,.,/,/,/,/
Cc1ccc(OCc2cc(C(=O)N(C)Cc3cnn(C)c3)no2)cc1C,/,.,/,/,/,/
CCOC(=O)CN=C1CC(C)(C)CC2=C1Sc1ncnc(N(C)C)c1N2,2.51µM,?,.,?,.,.
COCC(=O)N1CCC2(CCCN(Cc3ccccc3OC)C2)CC1,.,.,/,/,/,/
COc1ccc(OC)c(Nc2cc(C)c3ccccc3n2)c1,.,.,.,.,.,.
CC(=O)N1CCc2cc(S(=O)(=O)NC(Cc3ccccc3)C(=O)Nc3ccc(Cl)cc3)ccc21 (stereo unspecified),/,.,/,.,/,/
CN(C)c1ccc(C(=O)/C=C/c2ccc(Br)cc2)cc1,.,.,22.9,.,.,58.4
O=C(c1ccco1)N1CCC[C@@]2(CCN(c3ccccn3)C2)C1,.,.,/,/,/,/
COc1ccc(Cc2nc(-c3cccc(C)c3)no2)cc1,.,.,52,.,.,112
CSc1ccc(CNC(=O)c2sc3ncnc(N(C)C4CCCCC4)c3c2C)cc1,/,.,/,.,/,/
CC(C)NC(=O)N1Cc2cc(C(=O)NC3CCCCC3)nc(-c3cccc(-c4cccnc4)c3)c2[C@@H]1CCO,/,.,/,/,/,/
O=C(Nc1ccnn1C1CCN(C(=O)c2cnsn2)CC1)c1cccc(F)c1,.,.,18,.,.,.
Cc1ccc(CN=c2c([N+](=O)[O-])nn(-c3cccc(C)c3)n2O)cc1,.,.,25.1,.,.,.
Cc1cccc(OCCCC(=O)NCCc2ccccc2)c1,.,.,.,.,.,.
Cc1oc2ncn(CC(C)C)c(=O)c2c1C(=O)NCCc1ccccc1,/,.,/,.,/,/
CCC(=O)Nc1cccc(-c2cnc3ccccc3n2)c1,.,.,47.1,.,.,35.7
SMILES,Giardia FBPA inh,Tb PYK inh,Cycloheximide cs,Sm TGR block,LmPK inh,Shiga inhibitor
O=C(Nc1ccc2c(c1)oc1ccccc12)c1cccnc1,.,.,38,.,.,.
CC(C)(C)c1csc(NC(=O)c2ccccc2O)n1,?,.,32,.,.,39
Cc1cccc(C)c1Nc1ncnc2ccccc12,.,.,.,.,.,.
COc1ccc(O)c(/C=N/n2c(-c3ccco3)csc2=Nc2cccnc2)c1,.,.,.,.,.,.
COc1ccccc1Nc1nc(N)nc(CCl)n1,.,.,21,28µM,.,39
Nc1cc(-c2ccncc2)c[nH]c1=O,1.8µM,?,.,40µM,.,.
COc1ccccc1N1CCN(C(=O)C2CCN(S(=O)(=O)c3cnc[nH]3)CC2)CC1,/,.,/,.,/,/
CCCc1ccc(OCC(=O)Nc2sc(C(=O)OCC)c(C)c2C(=O)OCC)cc1,/,.,/,.,/,/
CCC(COC)NC(=O)CCc1nnc(Cc2cccc(C(F)(F)F)c2)o1 (stereo unspecified),.,.,46,.,.,60
C=CCn1c(SCC(=O)Nc2ccc(F)cc2F)nnc1-c1cnccn1,/,.,26.5,.,.,44.7
COc1cccc(-c2noc(-c3ccoc3C)n2)c1,.,.,39,.,.,123
CC(C)C(=O)Nc1ccc(C(=O)c2ccccc2)cc1,.,.,50,.,.,57
COc1ccccc1NC(=S)Nc1ccccn1,.,.,.,.,.,.
CC(=O)O[C@@H]1[C@@H](O)CN[C@@H]1Cc1ccccc1,.,/,.,/,/,.
O=C(NCc1ccc(Cl)cc1)c1cc(S(=O)(=O)N2CCCCC2)c[nH]1,.,.,.,.,.,.
Cc1ccc(NC(=O)c2cnn(-c3ccccc3)c2C)c(C)c1,.,.,38,.,.,.
COc1cc(CC(=O)O)ccc1OCc1ccccc1,.,.,.,.,.,.
O=C(Nc1ccc2nc3ccccc3nc2c1)c1ccccc1,.,.,40.0,.,.,24.6
Oc1cc(NCc2ccccc2)cc2cccnc12,/,/,/,.,/,/
CNC(=S)N1CCC(c2nc3ccccc3s2)CC1,.,.,28,/,.,.
COC(=O)c1sccc1NC(=O)Nc1cccc([N+](=O)[O-])c1,.,.,.,.,.,.
Cc1cc(NC(=O)CCn2c(=O)c3cccn3c3cccnc32)ccc1Br,/,.,/,.,/,/
Fc1ccc(N2Cc3ccsc3C=N2)cc1,.,.,25.1,.,.,63.1
COc1ccc(NC(=O)CC(C)n2ccnc2)cc1 (stereo unspecified),.,.,.,.,.,.
O=C(c1cccc(F)c1)N1CCC[C@@]2(CCN(C(c3ccccc3)c3ccccc3)C2)C1,.,.,/,/,/,/
COc1ccc(-c2[nH]c3c(c2-c2c(-n4cccc4)n(C)c(=O)[nH]c2=O)c(=O)[nH]c(=O)n3C)cc1F,/,.,/,.,/,/
Cc1ccccc1-c1nnn(CC(=O)NCc2ccc3c(c2)OCO3)n1,.,.,.,.,.,.
N/C(=N\OC(=O)c1ccc(=O)n(Cc2ccccc2)c1)c1ccccn1,.,.,30.3,/,.,63.5
